Reference: PubChem BioAssay (NCATS)
Several values for one entry are separate records, joined by “and”; a condition that tells them apart may be missing. Identical values can stand only once. Values without a mark were called inactive. A call without a number means that no potency is given here. Activity calls are given as the source filed them. Unless noted, the call rests on the fitted dose curve; in most records, active means well fitted curve in the direction sought with a large enough effect; inconclusive means small, poorly fitted or top-dose-only effect, or another doubt; inactive means no such curve, though single readings can be large; an effect the other way counts as inactive or inconclusive. Numbered stars: 1 amine (or outer) side, 2 acyl side, 3 side chain; on linkers, the order of the positions; unused ones are H or OH. Bridge positions count the residues as written; N and C are the ends. Square brackets hold non-standard residues; d marks the D form. Peptide text beside a SMILES is read from it. I, II: the chains in the order shown. Actinocin(9to1) = Cc1c2oc3c(C)ccc(C(=O)[*:1])c3nc-2c(C(=O)[*:2])c(N)c1=O; NMeV = CN[C@H](C(=O)O)C(C)C; Sar = CNCC(=O)O

Columns and labels:
[1] = target: ATP-dependent 6-phosphofructokinase (Trypanosoma brucei brucei) (UniProt O15648); assay: qHTS Assay to Find Inhibitors of T. brucei phosphofructokinase: hit validation (AID 492961); further: series mostly up to about 51 µM
Summary of the method: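 Luminescence from ADP-Glo reports ADP generated as T. brucei PFK (1.25 nM) phosphorylates 0.5 mM fructose-6-phosphate using 0.1 mM ATP. Reactions ran 45 min at room temperature, pH 8.0.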

[2] = target: Ubiquitin carboxyl-terminal hydrolase 1 (Homo sapiens) (UniProt O94782); assay: Inhibitors of USP1/UAF1: Pilot qHTS (AID 504865); further: nearly all actives have a fitted effect of over 35% in size; further: potency means the concentration at half of the fitted maximal effect
Summary of the method: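 Deubiquitinase activity followed as kinetic rhodamine fluorescence release from 150 nM Ub-Rho. 1 nM USP1/UAF1 with compound, after 15 min room-temperature preincubation, in HEPES pH 7.8 buffer containing TCEP, EDTA, BSA and Tween-20.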

[3] = target: DNA dC->dU-editing enzyme APOBEC-3G (Homo sapiens) (UniProt Q9HC16); assay: qHTS for inhibitors of Vif-A3G interactions: Validation (AID 588379)
Summary of the method: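 HeLa cells stably expressing Vif and A3G-eYFP, 700 cells/well, incubated overnight at 37 deg C, then exposed to compound overnight at 37 deg C. Inhibition of Vif-mediated degradation read as increased yellow fluorescence (Ex 488/Em 500-530) by laser-scanning cytometry.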

[4] = target: Estrogen receptor (Homo sapiens) (UniProt P03372); assay: qHTS assay for small molecule antagonists of estrogen receptor alpha signaling (AID 588513; active means well fitted curve in the direction sought with a large enough effect in the signal ratio, with a control signal flat, not every such curve was filed as active; inconclusive means small, poorly fitted or top-dose-only effect, or effect the other way, or a change in a side signal; inactive means no such curve, though single readings can be large or run the other way; the % refers to the signal ratio; further: potency means the concentration at half of the fitted maximal effect)
Summary of the method: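 Antagonist mode: inhibition of 0.5 nM 17-beta-estradiol-driven beta-lactamase reporter in HEK 293 ER-alpha-UAS-bla cells, 18 h at 37C, CCF4 readout after 2 h at RT. Normalised to estradiol and DMSO; titration fitted to Hill.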

[5] = target: Estrogen receptor (Homo sapiens) (UniProt P03372); assay: qHTS assay for small molecule agonists of estrogen receptor alpha signaling (AID 588514; calls by dose curve; further: nearly all actives have a fitted effect of over 70% in size)
Summary of the method: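 Reporter-gene assay. […] controls beta-lactamase in HEK 293 GripTite cells; after 18 hrs with compound, CCF4 substrate is added for 2 hrs and fluorescence is read.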

[6] = target: Androgen receptor (Homo sapiens) (UniProt P10275); assay: qHTS assay for small molecule agonists of androgen receptor signaling (AID 588515; active means well fitted curve in the direction sought with a large enough effect in the signal ratio, with a control signal flat; inconclusive means small, poorly fitted or top-dose-only effect, or effect the other way, or a change in a side signal; inactive means no such curve, though single readings can be large or run the other way; the % refers to the signal ratio); settings: AR-UAS-bla HEK293, beta-lactamase ratio, agonist 16 h; active compounds read high
Summary of the method: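 EC50 and efficacy came from Hill fits of titrations (up to 92 uM) normalized to 30 nM R1881 as 100% and DMSO as 0%. Compound exposure was 16 h at 37 C on AR-UAS-bla HEK293 cells, with a 405/460/530 nm CCF4 fluorescence read.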

[7] = target: Thyrotropin-releasing hormone receptor (Homo sapiens) (UniProt P34981); assay: qHTS for Small Molecule Agonists and Allosteric Enhancers of Human TRH Receptor: Validation Screen for Agonists (AID 493127;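 active means calcium activation more than 3 SD above the typical response in the agonist read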;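 further: intracellular calcium rise by fluo-8 fluorescence before TRH EC20 addition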); settings: TRH receptor agonist cell assay; at 2 µM; active compounds read high
Summary of the method: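 Gq-coupled calcium mobilization in TRHR cells after compound addition, monitored kinetically with fluo-8 dye on an FDSS reader.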

[8] = Validation screen for small molecules that induce DNA re-replication in SW480 colon adenocarcinoma cells (AID 504364)
Summary of the method: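 Cells are treated 48 hr with test compound, stained 40 min with Hoechst at 37 C, and scanned for nuclear fluorescence; compounds inducing re-replication increase nuclei with elevated intensity.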

[9] = target: Galactokinase (Homo sapiens) (UniProt P51570); assay: qHTS Validation Assay for Inhibitors of Human Galactokinase (GALK) (AID 493189)
Summary of the method: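 Inhibition was measured as remaining ATP, detected by luciferase luminescence after a 1 h room-temperature reaction. Final conditions: 5 nM GALK, 100 uM galactose, 35 uM ATP, pH 8.0 HEPES buffer.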

Sequence of Estrogen receptor (Homo sapiens) (P03372 whole entry, looked up): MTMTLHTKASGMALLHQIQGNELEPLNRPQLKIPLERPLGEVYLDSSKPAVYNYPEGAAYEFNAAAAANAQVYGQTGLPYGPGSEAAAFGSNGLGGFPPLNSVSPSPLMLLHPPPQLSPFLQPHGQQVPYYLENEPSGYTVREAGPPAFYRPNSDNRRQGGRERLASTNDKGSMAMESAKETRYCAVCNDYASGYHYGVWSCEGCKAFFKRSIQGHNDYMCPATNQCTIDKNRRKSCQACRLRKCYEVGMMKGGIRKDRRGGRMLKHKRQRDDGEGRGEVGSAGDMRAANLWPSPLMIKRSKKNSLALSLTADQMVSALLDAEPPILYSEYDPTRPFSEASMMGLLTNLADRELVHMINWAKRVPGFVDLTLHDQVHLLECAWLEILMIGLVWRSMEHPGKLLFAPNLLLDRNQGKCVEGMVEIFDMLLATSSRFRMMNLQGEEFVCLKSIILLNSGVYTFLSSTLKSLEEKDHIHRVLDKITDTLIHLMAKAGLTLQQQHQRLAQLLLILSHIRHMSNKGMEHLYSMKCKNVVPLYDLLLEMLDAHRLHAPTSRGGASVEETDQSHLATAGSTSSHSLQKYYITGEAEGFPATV
Sequence of ATP-dependent 6-phosphofructokinase (Trypanosoma brucei brucei) (O15648 whole entry, looked up): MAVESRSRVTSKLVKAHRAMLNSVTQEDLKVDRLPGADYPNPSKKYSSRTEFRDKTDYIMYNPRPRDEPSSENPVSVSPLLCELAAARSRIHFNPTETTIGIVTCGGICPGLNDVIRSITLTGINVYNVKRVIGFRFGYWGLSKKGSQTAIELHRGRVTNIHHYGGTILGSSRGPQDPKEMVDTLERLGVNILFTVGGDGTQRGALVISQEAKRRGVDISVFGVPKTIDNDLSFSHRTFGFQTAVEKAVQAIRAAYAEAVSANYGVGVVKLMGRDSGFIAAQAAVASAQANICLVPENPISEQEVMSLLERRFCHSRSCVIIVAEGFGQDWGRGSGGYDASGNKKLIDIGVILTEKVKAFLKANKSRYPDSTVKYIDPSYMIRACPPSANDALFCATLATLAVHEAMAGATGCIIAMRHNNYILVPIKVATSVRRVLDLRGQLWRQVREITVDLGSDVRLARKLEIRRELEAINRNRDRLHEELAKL
Sequence of Ubiquitin carboxyl-terminal hydrolase 1 (Homo sapiens) (O94782 whole entry, looked up): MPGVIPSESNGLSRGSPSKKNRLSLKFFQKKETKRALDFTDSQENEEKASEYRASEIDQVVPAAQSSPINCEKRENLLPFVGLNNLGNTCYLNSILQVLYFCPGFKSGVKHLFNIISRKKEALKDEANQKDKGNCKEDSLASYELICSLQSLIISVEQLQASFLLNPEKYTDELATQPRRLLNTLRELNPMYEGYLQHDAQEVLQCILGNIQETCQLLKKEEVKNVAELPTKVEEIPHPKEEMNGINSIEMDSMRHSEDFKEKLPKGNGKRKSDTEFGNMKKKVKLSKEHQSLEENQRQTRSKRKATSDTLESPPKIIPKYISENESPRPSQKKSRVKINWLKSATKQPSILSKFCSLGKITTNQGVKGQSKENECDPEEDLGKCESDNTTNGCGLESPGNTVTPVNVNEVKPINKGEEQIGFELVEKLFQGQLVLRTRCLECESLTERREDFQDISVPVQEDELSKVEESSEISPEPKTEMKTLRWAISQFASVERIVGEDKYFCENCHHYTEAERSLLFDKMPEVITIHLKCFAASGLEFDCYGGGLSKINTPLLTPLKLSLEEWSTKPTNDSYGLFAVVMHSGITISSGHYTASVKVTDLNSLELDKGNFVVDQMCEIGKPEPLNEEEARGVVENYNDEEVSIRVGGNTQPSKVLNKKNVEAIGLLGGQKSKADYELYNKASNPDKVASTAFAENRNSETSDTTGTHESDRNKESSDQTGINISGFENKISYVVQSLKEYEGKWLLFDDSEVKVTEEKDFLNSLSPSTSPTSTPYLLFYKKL
Sequence of DNA dC->dU-editing enzyme APOBEC-3G (Homo sapiens) (Q9HC16 whole entry, looked up): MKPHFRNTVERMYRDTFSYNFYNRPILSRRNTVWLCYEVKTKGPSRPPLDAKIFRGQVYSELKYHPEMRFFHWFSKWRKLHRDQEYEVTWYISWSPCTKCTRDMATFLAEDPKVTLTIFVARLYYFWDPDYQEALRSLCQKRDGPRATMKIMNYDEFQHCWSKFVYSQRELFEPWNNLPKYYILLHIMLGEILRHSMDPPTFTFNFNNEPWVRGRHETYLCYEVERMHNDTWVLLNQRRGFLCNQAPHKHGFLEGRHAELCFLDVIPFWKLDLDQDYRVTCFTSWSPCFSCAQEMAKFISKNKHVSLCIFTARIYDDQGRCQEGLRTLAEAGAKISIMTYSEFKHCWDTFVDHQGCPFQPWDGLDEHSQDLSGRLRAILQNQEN
Sequence of Androgen receptor (Homo sapiens) (P10275 whole entry, looked up): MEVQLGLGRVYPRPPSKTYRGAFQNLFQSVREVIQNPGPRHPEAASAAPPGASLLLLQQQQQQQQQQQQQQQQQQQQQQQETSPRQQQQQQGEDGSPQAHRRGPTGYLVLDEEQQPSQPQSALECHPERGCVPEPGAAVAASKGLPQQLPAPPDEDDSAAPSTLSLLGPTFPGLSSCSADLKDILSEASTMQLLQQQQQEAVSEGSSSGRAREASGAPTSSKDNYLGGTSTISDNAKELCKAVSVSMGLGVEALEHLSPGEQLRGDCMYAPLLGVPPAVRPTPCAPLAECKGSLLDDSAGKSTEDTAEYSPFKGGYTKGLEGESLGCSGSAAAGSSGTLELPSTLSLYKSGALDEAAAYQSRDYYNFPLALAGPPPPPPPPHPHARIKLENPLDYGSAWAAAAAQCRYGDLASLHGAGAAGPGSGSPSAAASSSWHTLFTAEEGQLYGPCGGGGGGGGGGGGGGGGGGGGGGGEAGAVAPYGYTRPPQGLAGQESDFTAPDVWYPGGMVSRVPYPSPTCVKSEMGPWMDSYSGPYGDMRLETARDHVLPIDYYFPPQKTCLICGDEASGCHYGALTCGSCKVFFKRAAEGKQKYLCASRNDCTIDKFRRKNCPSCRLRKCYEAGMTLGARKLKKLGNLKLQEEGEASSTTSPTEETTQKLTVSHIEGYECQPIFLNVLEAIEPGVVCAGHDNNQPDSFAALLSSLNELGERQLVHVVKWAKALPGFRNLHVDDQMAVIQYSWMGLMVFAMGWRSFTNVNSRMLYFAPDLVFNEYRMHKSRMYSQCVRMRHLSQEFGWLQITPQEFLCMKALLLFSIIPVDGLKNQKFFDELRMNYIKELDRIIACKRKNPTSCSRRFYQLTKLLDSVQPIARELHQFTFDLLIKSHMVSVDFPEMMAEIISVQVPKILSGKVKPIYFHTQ
Sequence of Thyrotropin-releasing hormone receptor (Homo sapiens) (P34981 whole entry, looked up): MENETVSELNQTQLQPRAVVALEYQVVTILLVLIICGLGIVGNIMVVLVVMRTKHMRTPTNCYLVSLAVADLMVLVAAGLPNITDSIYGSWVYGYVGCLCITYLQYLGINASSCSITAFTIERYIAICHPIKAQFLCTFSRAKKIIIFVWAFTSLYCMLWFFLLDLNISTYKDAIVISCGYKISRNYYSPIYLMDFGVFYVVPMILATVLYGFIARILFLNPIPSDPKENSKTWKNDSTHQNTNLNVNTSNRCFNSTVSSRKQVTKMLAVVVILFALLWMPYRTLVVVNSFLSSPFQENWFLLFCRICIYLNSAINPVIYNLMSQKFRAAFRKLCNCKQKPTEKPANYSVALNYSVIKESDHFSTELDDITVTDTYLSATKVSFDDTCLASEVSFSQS
Sequence of Galactokinase (Homo sapiens) (P51570 whole entry, looked up): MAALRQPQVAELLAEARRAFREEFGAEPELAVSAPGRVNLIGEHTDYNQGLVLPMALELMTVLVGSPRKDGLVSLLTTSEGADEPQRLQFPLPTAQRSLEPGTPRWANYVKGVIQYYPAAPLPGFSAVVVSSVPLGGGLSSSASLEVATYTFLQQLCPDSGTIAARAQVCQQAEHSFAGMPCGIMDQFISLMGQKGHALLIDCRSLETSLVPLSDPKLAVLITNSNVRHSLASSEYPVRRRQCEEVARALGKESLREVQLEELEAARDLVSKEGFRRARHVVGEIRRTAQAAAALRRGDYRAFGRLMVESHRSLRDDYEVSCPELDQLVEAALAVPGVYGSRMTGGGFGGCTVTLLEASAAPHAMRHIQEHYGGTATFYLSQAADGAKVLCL

COc1cc2c(cc1OC)C(=O)C(CC1CCN(Cc3ccccc3)CC1)C2 (stereo not drawn)
outcome [1]: inactive
Potency [2]: inactive

CC[N+](CC)(CCNC(=O)C(=O)NCC[N+](CC)(CC)Cc1ccccc1Cl)Cc1ccccc1Cl
outcome [1]: inactive
Potency [2]: inactive
outcome [3]: inactive

CN(C(=O)CN(CCO)CC(=O)N(C)C(C)(C)Cc1ccccc1)C(C)(C)Cc1ccccc1
outcome [1]: inactive
Potency [2]: inactive

O=c1c(-c2ccccc2)c1-c1ccccc1
outcome [1]: inactive
Potency [2]: inactive

C=CCc1ccc(O)c(OC)c1
outcome [1]: inactive
Potency [2]: inactive
Potency [4]: inactive
outcome [5]: inactive

Cc1c2oc3c(C)ccc(C(=O)N[C@@H]4C(=O)N[C@H](C(C)C)C(=O)N5CCC[C@H]5C(=O)N(C)CC(=O)N(C)[C@@H](C(C)C)C(=O)O[C@@H]4C)c3nc-2c(C(=O)N[C@@H]2C(=O)N[C@H](C(C)C)C(=O)N3CCC[C@H]3C(=O)N(C)CC(=O)N(C)[C@@H](C(C)C)C(=O)O[C@@H]2C)c(N)c1=O (I: T[dV]P[Sar][NMeV] / II: T[dV]P[Sar][NMeV]; ester I:1-I:C, II:1-II:C; linker I:N-II:N via Actinocin(9to1))
Potency [4]: 35.5 nM [inconclusive] (active) and 35.5 nM [inhibitor] (active)
outcome [5]: inactive

Cc1cc(=O)n(-c2ccccc2)n1C
Potency [4]: inactive
outcome [5]: inactive
activation [6]: -8.07%

O=C(N/N=C/c1ccccc1O)c1ccncc1
Potency [2]: inactive

Nc1nc2ncc(CNc3ccc(C(=O)N[C@@H](CCC(=O)O)C(=O)O)cc3)nc2c(=O)[nH]1
Potency [2]: inactive
outcome [3]: inactive

CCC(C(=O)OCCN(CC)CC)c1ccccc1 (stereo not drawn)
Potency [2]: inactive

CCCCCCCCCCCCCCCC[N+](C)(C)CC
Potency [2]: 17.8 µM (active)

C/C=C/c1ccc(OC)cc1
Potency [2]: inactive

CC(C)(C)CC(C)(C)c1ccc(OCCOCC[N+](C)(C)Cc2ccccc2)cc1
Potency [4]: 44.7 µM [inconclusive] (active)
outcome [5]: inactive

O=C1OC(c2ccc(O)cc2)(c2ccc(O)cc2)c2ccccc21
activation [6]: -5.75%

COc1cccc2c1C(=O)c1c(O)c3c(c(O)c1C2=O)C[C@@](O)(C(=O)CO)C[C@@H]3O[C@H]1C[C@H](N)[C@H](O)[C@H](C)O1
Potency [4]: 5.01 µM [inconclusive] (active) and 7.94 µM [inhibitor] (active)
outcome [5]: inactive

CC(O)C(=O)O (stereo not drawn)
outcome [1]: inactive
Potency [2]: inactive
Potency [4]: inactive
outcome [5]: inactive

COc1ccc(OC)c(C(O)CNC(=O)CN)c1 (stereo not drawn)
Potency [2]: inactive

C[C@H]1C[C@H]2[C@@H]3CCC4=CC(=O)C=C[C@]4(C)[C@@]3(Cl)[C@@H](O)C[C@]2(C)[C@@]1(O)C(=O)CO
outcome [1]: inactive
Potency [2]: inactive
outcome [5]: inactive

O=C(O)CCCCC(=O)O
outcome [1]: inactive
Potency [4]: inactive
outcome [5]: inactive

Nc1ccc(C(=O)O)cc1
outcome [1]: inactive
Potency [2]: inactive
Potency [4]: inactive
outcome [5]: inactive

COC1=CC(=O)C[C@@H](C)[C@]12Oc1c(Cl)c(OC)cc(OC)c1C2=O
outcome [1]: inactive
Potency [2]: inactive
outcome [5]: inactive

CC(C)(Oc1ccc(Cl)cc1)C(=O)O
outcome [3]: inactive

CCN1CCN(c2cc3c(cc2F)c(=O)c(C(=O)O)cn3C2CC2)CC1
Potency [2]: inactive

O=c1ccc2ccccc2o1
outcome [1]: inactive
Potency [2]: inactive
Potency [4]: inactive
outcome [5]: inactive

CC(=O)O[C@]1(C(C)=O)CC[C@H]2[C@@H]3C[C@H](C)C4=CC(=O)CC[C@]4(C)[C@H]3CC[C@@]21C
Potency [4]: inactive
outcome [5]: inactive

Oc1c(Cl)cc(Cl)cc1Sc1cc(Cl)cc(Cl)c1O
Potency [2]: 35.5 µM (active) and 20 µM (active)
Potency [4]: 39.8 µM [inconclusive] (active)
outcome [5]: inactive

CC(C)NC[C@@H](O)COc1cccc2ccccc12
activation [7]: 1.94%
outcome [8]: inactive
outcome [3]: inactive

COc1cccc2c1C(=O)c1c(O)c3c(c(O)c1C2=O)C[C@@](O)(C(C)=O)C[C@@H]3O[C@H]1C[C@H](N)[C@H](O)[C@H](C)O1
outcome [3]: inactive

CN(C)/N=N/c1nc[nH]c1C(N)=O
outcome [1]: inactive
outcome [5]: inactive

CNCC[C@@H](Oc1ccccc1C)c1ccccc1
Potency [2]: inactive
outcome [3]: inactive

Oc1cc(O)c2c(c1)O[C@H](c1ccc(O)c(O)c1)[C@H](O)C2
Potency [2]: inactive

CCCCCCc1ccc(O)cc1O
outcome [1]: inactive
activation [6]: -17.1%

Nc1ccc(/C=C/c2ccc(N)cc2S(=O)(=O)O)c(S(=O)(=O)O)c1
Potency [2]: inactive

O=C(CCN1CCC(c2ccccc2)C1)c1ccc2c(c1)OCCO2 (stereo not drawn)
Potency [2]: inactive

C=C(CC)C(=O)c1ccc(OCC(=O)O)c(Cl)c1Cl
Potency [2]: inactive
Potency [4]: inactive
outcome [5]: inactive

CC(=O)Oc1ccc(C(c2ccc(OC(C)=O)cc2)c2ccccn2)cc1
Potency [2]: inactive

CN=C(NC#N)Nc1ccc(C2=NNC(=O)CC2C)cc1 (stereo not drawn)
outcome [9]: inactive
outcome [8]: inactive
Potency [2]: inactive
outcome [3]: inactive

CCCC(=O)Nc1ccc(OCC(O)CNC(C)C)c(C(C)=O)c1 (stereo not drawn)
Potency [2]: inactive

CN(C)CCOc1ccccc1Cc1ccccc1
Potency [2]: inactive

COc1c(C)c2c(c(O)c1C/C=C(\C)CCC(=O)O)C(=O)OC2
outcome [1]: inactive
outcome [3]: inactive
